Assay outcomes: PubChem, several laboratories
This is a sample that favours compounds with a hit; in the whole collection about 1.7% have one here.
PTPN22 act: LYP phosphatase activators, primary screen, biochemical, DiFMUP fluorescence, 2 µM; Tyrosine-protein phosphatase non-receptor type 22 (Homo sapiens), Q9Y2R2; recombinant LYP; 0 = plate median, 100 = signal doubled; 96,000 compounds, 0.11% hits; activation, % at 2 µM; AID 697, 2007;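 active = activation at 2 µM above a set limit, the mean plus 5 SD, cut at about 37% in these data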
sEH inh: soluble epoxide hydrolase inhibitors, primary screen, biochemical, human sEH; inhibition, % at 2 µM; recombinant human sEH enzymatic activity assay; Bifunctional epoxide hydrolase 2 (Homo sapiens), P34913; AID 707, 2007; 91,000 compounds, 0.34% hits; in the data active = inhibition above about 80%
Target sequence (P34913 whole entry, looked up): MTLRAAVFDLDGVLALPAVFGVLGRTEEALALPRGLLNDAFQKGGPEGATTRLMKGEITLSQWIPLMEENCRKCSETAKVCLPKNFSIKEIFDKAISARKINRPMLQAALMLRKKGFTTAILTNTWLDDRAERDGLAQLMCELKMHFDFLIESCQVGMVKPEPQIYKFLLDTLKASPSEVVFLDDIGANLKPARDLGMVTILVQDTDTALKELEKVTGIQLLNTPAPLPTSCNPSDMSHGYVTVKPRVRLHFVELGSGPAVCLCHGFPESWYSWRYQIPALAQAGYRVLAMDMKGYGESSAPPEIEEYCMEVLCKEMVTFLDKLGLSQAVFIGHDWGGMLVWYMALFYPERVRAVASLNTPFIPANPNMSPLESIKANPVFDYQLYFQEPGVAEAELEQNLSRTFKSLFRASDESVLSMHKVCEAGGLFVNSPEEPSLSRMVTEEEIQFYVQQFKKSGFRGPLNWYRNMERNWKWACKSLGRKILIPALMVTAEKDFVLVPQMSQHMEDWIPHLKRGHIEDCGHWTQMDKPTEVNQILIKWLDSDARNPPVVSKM
PTPN22 inh 2: PTPN22 phosphatase inhibitors, primary screen, biochemical, DiFMUP fluorescence, 2 µM; Tyrosine-protein phosphatase non-receptor type 22 (Homo sapiens), Q9Y2R2; recombinant LYP catalytic domain; inhibition, % at 2 µM; 96,000 compounds, 0.21% hits; AID 640, 2007;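 active = inhibition at 2 µM at or above a set limit, the screen mean plus 3 SD, cut at about 24% in these data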;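 note: 0% = DMSO with enzyme and 100% = enzyme fully blocked by orthovanadate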
Measles CPE: compounds protecting cells from measles virus cytopathic effect, primary screen, measles RdRp inhibitor project, single point, MLSMR library, absorbance; Measles virus-infected cells, CPE protection; 140,000 compounds, 1.5% hits; protection (pct of control), % at 4 µM; in the data active = protection mostly above about 24%, no sharp cut-off; inactive = mostly below about 26%
sEH act: soluble epoxide hydrolase activators, primary screen, biochemical, human sEH; 91,000 compounds, 0.04% hits; purified human sEH enzymatic activity, activator screen; AID 717, 2007; activation, % at 2 µM; in the data active = activation above about 37%
Numbers without * were called inactive; nt = no result shown.

SMILES	PTPN22 act	sEH inh	PTPN22 inh 2	Measles CPE	sEH act
CC(NC(=O)c1cc2c(s1)CCCC2)C(C)(C)C (stereo unspecified)	0	4	3	3	-5
CCCn1c(N)c(C(c2ccc(C(=O)OC)cc2)N2CCN(c3ccccc3)CC2)c(=O)[nH]c1=O (stereo unspecified)	9	-6	-10	42*	4
O=C(Cc1ccc(F)cc1)Nc1ccc(F)c([N+](=O)[O-])c1	7	8	-2	72*	-5
CCOC(=O)CC1=NN(c2ccccc2)C(=O)/C1=C\c1ccc(OC)cc1OC	nt	nt	nt	7	nt
CC12c3ccccc3C(c3ccccc31)C1C(=O)N(Cc3cccnc3)C(=O)[C@H]12 (stereo partly specified)	nt	nt	nt	4	nt
O=C(NCCCN1CCN(Cc2ccccc2)CC1)c1nnc(Cc2c(F)cccc2Cl)o1	-11	4	8	39*	-6
CC1(C)OC2OC(C(=O)N/N=C/c3cc(Br)ccc3O)C3OC(C)(C)OC3C2O1 (stereo unspecified)	nt	nt	nt	4	nt
CCCn1c(=S)[nH]c2cc(C(=O)N3CCc4ccccc43)ccc2c1=O	-16	-5	18	12	8
COc1ccc2oc(=O)c(-c3ccccc3C(=O)N3CCOCC3)cc2c1	nt	nt	nt	18	nt
CCCCC(CC)C(=O)NCCCN1CCN(CCCNC(=O)C(CC)CCCC)CC1 (stereo unspecified)	nt	nt	nt	36*	nt
O=S(=O)(Nc1ccccc1)c1ccc(Oc2ncc(C(F)(F)F)cc2Cl)cc1	-4	11	5	41*	-9
CC1CCN(C(=O)CCc2ccc(Oc3cc([N+](=O)[O-])cc([N+](=O)[O-])c3)cc2)CC1	nt	nt	nt	4	nt
O=C(O)c1cccc(Nc2nc(-c3cccnc3)nc3ccccc23)c1	nt	nt	nt	23	nt
COc1ccc(-n2c(CCc3ccccc3)nnc2SCC(=O)c2ccccc2)cc1	nt	nt	nt	14	nt
CCOC(=O)c1ccc(NC(=O)CC2S/C(=N/N=C/c3c[nH]c4ccccc34)NC2=O)cc1 (stereo unspecified)	nt	nt	nt	28*	nt
COC(=O)c1ccc2c(c1)S(=O)(=O)NC(=NCc1ccco1)S2	2	-13	-3	85*	11
Cc1ccc(S(=O)(=O)Nc2cccc(NC(=O)CN3CCCCC3)c2)cc1	2	-5	-3	63*	6
CC(C)N(C(=O)Cn1c(-c2ccccc2Cl)nc2ccccc21)c1ccccc1	nt	nt	nt	34*	nt
O=C(O)c1ccc(CSc2nc(-c3ccccc3)cc(C(F)(F)F)n2)cc1	nt	nt	nt	34*	nt
COc1ccccc1OCCn1c(C(C)O)nc2ccccc21 (stereo unspecified)	3	3	-4	76*	-2
Cc1ccc(NC(=O)CCCN2C(=O)c3cccc4cccc(c34)C2=O)cc1	nt	nt	nt	13	nt
COc1cc(OC)cc(C(=O)Nc2ccccc2C(=O)N2CCCC2)c1	-51	-8	52*	5	9
O=C1NCCN1Cc1ccc(F)cc1	2	3	0	36*	-1
CNCc1ccccc1Sc1ccc(O)c(O)c1	nt	nt	nt	11	nt
O=c1c2c3c(sc2nc2n1CCCCC2)CCCCC3	-6	nt	2	14	nt
SMILES	PTPN22 act	sEH inh	PTPN22 inh 2	Measles CPE	sEH act
CC1(C)CC(=O)C2=C(C1)NC(=O)CC2c1cccc(F)c1 (stereo unspecified)	15	3	-18	43*	-4
COc1ccc(NC(=O)CCN2CCC(C)CC2)cc1	2	2	-1	11	-4
Cc1ccc(Cl)cc1-c1ccc(C=Nc2ccc(N3CCOCC3)cc2)o1	nt	nt	nt	60*	nt
COc1ccccc1S(=O)(=O)Cc1ccc(C(=O)NC2CCCCC2)o1	5	46	-7	nt	-45
CCCCC(=O)Nc1ccc(Br)cc1C(=O)O	2	19	-2	55*	-20
CC(=O)NCCn1c(SCC(=O)NCC2CCCO2)nc2ccccc2c1=O (stereo unspecified)	4	-4	-5	52*	4
CC(C)Cn1cc(C(=O)N2CCOCC2)c2c3ccccc3n(C)c2c1=O	1	-8	-3	40*	4
Cc1nn(C)c(C)c1NC(=O)CSc1nc(C2CC2)nc2c1cnn2-c1ccccc1	4	-4	-2	62*	4
CCn1c(CSc2nc3ccccc3s2)nnc1SCC(=O)c1ccc(O)c(O)c1	-44	9	46*	19	-11
O=C(/C=C/c1ccccc1)NC1CCSC1=O (stereo unspecified)	nt	nt	nt	3	nt
